{
  "source": "PubChem BioAssay AID720697",
  "about": "(Broad Institute, 2013)",
  "note": "Potency and affinity values are given separately. Inconclusive results are not listed. The source made the active and inactive calls.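 Rule for the calls: active = signal loss with fitted half-maximal concentration at or below twice the top valid tested dose in every test run; inconclusive = runs disagree, flat 30 to 70% signal loss, or poor fit; inactive = all runs flat, opposite direction, or potency beyond limit.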",
  "data": [
    {"assay": "HEK293T cytotoxicity, dose response, cytotoxicity control for miR-122 modulator project, cell-based, inhibitor set, cherry-pick, set 2 (AID 720697);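 note: 0% = median of neutral control wells and -100% = MG132 positive control wells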", "conditions": "HEK293T viability, CellTiter-Glo luminescence, 48 h; series mostly up to 26 µM; activity change, negative = cytotoxicity: at the top concentration", "values": [
      {"smiles": "c1cnc(N2CCN(Cc3c[nH]c4ccccc34)CC2)nc1", "activity change, negative = cytotoxicity": "6.09% (inactive)"},
      {"smiles": "O=C(c1cccc(F)c1)N1C[C@@H]2[C@H](c3ccccc31)[C@H](CO)N2C(=O)Cc1ccccc1", "activity change, negative = cytotoxicity": "-34.4% (inactive)"},
      {"smiles": "CCNC(=O)C[C@H]1CC[C@H]2[C@@H](COc3ccc(NC(=O)c4ccccc4)cc3C(=O)N2C)O1", "activity change, negative = cytotoxicity": "118% (inactive)"},
      {"smiles": "O=C(Nc1ccc(F)cc1)N1C[C@@H]2[C@H](c3ccccc31)[C@H](CO)N2C(=O)Cc1ccccc1", "activity change, negative = cytotoxicity": "39.6% [at 23.5 µM] (inactive)"},
      {"smiles": "CN1C[C@@H]2[C@H](c3ccccc31)[C@@H](CO)N2C(=O)Nc1ccccc1", "activity change, negative = cytotoxicity": "144% (inactive)"},
      {"smiles": "COc1cccc(NC(=O)C[C@@H]2CC[C@@H]3[C@@H](COc4ccc(NS(=O)(=O)c5cccc(F)c5)cc4C(=O)N3C)O2)c1", "activity change, negative = cytotoxicity": "85.1% [at 23.5 µM] (inactive)"},
      {"smiles": "Cc1ccccc1NC(=O)Nc1ccc2c(c1)C(=O)N(C)[C@H]1CC[C@@H](CC(=O)O)O[C@H]1CO2", "activity change, negative = cytotoxicity": "53.3% [at 23.5 µM] (inactive)"},
      {"smiles": "CC(C)CC#Cc1ccc([C@H]2[C@@H](CO)N3CCCCN(S(=O)(=O)Cc4ccccc4)C[C@H]23)cc1", "activity change, negative = cytotoxicity": "-17.9% (inactive)"},
      {"smiles": "C[C@H]1CN([C@@H](C)CO)C(=O)c2cc(C#Cc3cccnc3)cnc2O[C@H]1CN(C)S(=O)(=O)c1ccccc1F", "activity change, negative = cytotoxicity": "38.2% (inactive)"},
      {"smiles": "COCC(=O)N(C)C[C@H]1[C@H](c2ccccc2)[C@@H](CO)N1C(=O)NC(C)C", "activity change, negative = cytotoxicity": "101% (inactive)"},
      {"smiles": "COc1ccccc1-c1ccc2c(c1)O[C@@H](CN(C)S(=O)(=O)c1ccc(F)cc1)[C@@H](C)CN([C@@H](C)CO)S2(=O)=O", "activity change, negative = cytotoxicity": "52.6% (inactive)"},
      {"smiles": "CCCNC(=O)N1[C@H](CO)[C@@H](c2ccccc2)[C@H]1CNC(=O)c1ccccc1", "activity change, negative = cytotoxicity": "70.2% (inactive)"},
      {"smiles": "CCN(CC)CCNc1nc(-c2ccccc2)nnc1C(F)(F)F", "activity change, negative = cytotoxicity": "76.1% (inactive)"},
      {"smiles": "c1ccc(-n2nnnc2NCCc2c[nH]c3ccccc23)cc1", "activity change, negative = cytotoxicity": "-23.7% (inactive)"},
      {"smiles": "COCC(=O)N(C)C[C@H]1Oc2cc(-c3ccccc3F)ccc2S(=O)(=O)N([C@@H](C)CO)C[C@@H]1C", "activity change, negative = cytotoxicity": "-29.1% (inactive)"},
      {"smiles": "CC(C)c1ccc(NC(=O)C[C@H]2CC[C@H]3[C@@H](COc4ccc(NC(=O)Nc5ccc(F)c(F)c5)cc4C(=O)N3C)O2)cc1", "activity change, negative = cytotoxicity": "-6.32% (inactive)"},
      {"smiles": "CCNC(=O)C[C@H]1CC[C@@H]2[C@H](COc3ccc(NC(=O)c4cccs4)cc3C(=O)N2C)O1", "activity change, negative = cytotoxicity": "128% (inactive)"},
      {"smiles": "C/C=C/c1ccc2c(c1)O[C@H](CN(C)C(=O)Cc1cccnc1)[C@H](C)CN([C@H](C)CO)S2(=O)=O", "activity change, negative = cytotoxicity": "132% (inactive)"},
      {"smiles": "Cn1c(NC(=O)c2ccco2)c(-c2ccccc2Cl)c(=O)c2ccccc21", "activity change, negative = cytotoxicity": "10.7% (inactive)"},
      {"smiles": "COC(=O)C[C@H]1CC[C@@H]2[C@@H](COc3ccc(NC(=O)c4cscn4)cc3C(=O)N2C)O1", "activity change, negative = cytotoxicity": "17.7% (inactive)"},
      {"smiles": "CCOC(=O)CSc1nnnn1-c1cccc2ccccc12", "activity change, negative = cytotoxicity": "20.9% (inactive)"},
      {"smiles": "Fc1ccc(CN2CCN(c3ncnc4scc(-c5ccc(F)cc5)c34)CC2)cc1", "activity change, negative = cytotoxicity": "26% (inactive)"},
      {"smiles": "C[C@H](CO)N1C[C@H](C)[C@H](CN(C)C(=O)NC2CCCCC2)Oc2ncc(-c3cccc(C(F)(F)F)c3)cc2C1=O", "activity change, negative = cytotoxicity": "124% [at 23.5 µM] (inactive)"},
      {"smiles": "CN(C)CCCNC(=O)C[C@H]1CC[C@H]2[C@H](COc3ccc(NC(=O)c4cccc(F)c4)cc3C(=O)N2C)O1", "activity change, negative = cytotoxicity": "30.3% (inactive)"},
      {"smiles": "Cc1cc(C(=O)Nc2cccc(O)c2)co1", "activity change, negative = cytotoxicity": "-23.8% (inactive)"},
      {"smiles": "CC(C)NC(=O)N1[C@H](CO)[C@@H](c2ccccc2)[C@@H]1CNC(=O)CN(C)C", "activity change, negative = cytotoxicity": "-25.2% (inactive)"},
      {"smiles": "CNC(=O)C[C@@H]1CC[C@H]2[C@@H](COc3ccc(NC(=O)c4cccc(OC)c4)cc3C(=O)N2C)O1", "activity change, negative = cytotoxicity": "42.2% [at 23.5 µM] (inactive)"},
      {"smiles": "CCC(=O)N1[C@H](CO)[C@@H](c2ccccc2)[C@@H]1CN(CC)C(=O)c1cccc(F)c1", "activity change, negative = cytotoxicity": "83.6% (inactive)"},
      {"smiles": "CCCNC(=O)N1[C@H](CO)[C@H](c2ccc(-c3ccccc3)cc2)[C@@H]1CNC(C)=O", "activity change, negative = cytotoxicity": "26.7% (inactive)"},
      {"smiles": "COc1ccc(N2CCc3c(C)nc4c(OC)cc(OC)cc4c32)c(OC)c1", "activity change, negative = cytotoxicity": "-48.9% (inactive)"},
      {"smiles": "COc1ccc(NC(=O)Cn2nnc(C(=O)NCc3ccccc3OC)c2N)cc1Cl", "activity change, negative = cytotoxicity": "45.7% (inactive)"},
      {"smiles": "CC(=O)Nc1ccc2c(c1)C(=O)N(C)[C@H]1CC[C@H](CC(=O)NC3CCCCC3)O[C@@H]1CO2", "activity change, negative = cytotoxicity": "121% (inactive)"},
      {"smiles": "CCC(=O)Nc1ccc2c(c1)C(=O)N(C)[C@@H]1CC[C@H](CC(=O)Nc3cccc(OC)c3)O[C@@H]1CO2", "activity change, negative = cytotoxicity": "116% (inactive)"},
      {"smiles": "COC(=O)C[C@H]1CC[C@H]2[C@@H](COc3ccc(NC(=O)Nc4c(C)noc4C)cc3C(=O)N2C)O1", "activity change, negative = cytotoxicity": "110% (inactive)"},
      {"smiles": "CN1C(=O)c2cc(NC(=O)Nc3ccccc3F)ccc2OC[C@@H]2O[C@H](CC(=O)O)CC[C@@H]21", "activity change, negative = cytotoxicity": "20.6% [at 23.5 µM] (inactive)"},
      {"smiles": "COc1ccc(-c2ccc(C#N)c(OC(=O)c3c(Cl)cccc3Cl)n2)cc1", "activity change, negative = cytotoxicity": "-5.32% [at 6 µM] (inactive)"}
    ]}
  ]
}
